# In PubChem BioAssay AID765 (NMMLSC, 2007):
# Unmarked numbers belong to inactive results. Activity calls are given as the source filed them. No stated cut-off is given here; in the data, active means inhibition above about 31%; inactive means the rest.
# Target: N-formyl peptide receptor 2 (Homo sapiens) (UniProt P25090)
# Experiment: FPRL1 fluorescent ligand binding inhibitors, cell-based, flow cytometry, single concentration (AID 765)
# Conditions: FPRL1-expressing cells, stronger effect = higher value; at 5.1 µM unless noted
# Sequence of N-formyl peptide receptor 2 (Homo sapiens) (P25090 whole entry, looked up): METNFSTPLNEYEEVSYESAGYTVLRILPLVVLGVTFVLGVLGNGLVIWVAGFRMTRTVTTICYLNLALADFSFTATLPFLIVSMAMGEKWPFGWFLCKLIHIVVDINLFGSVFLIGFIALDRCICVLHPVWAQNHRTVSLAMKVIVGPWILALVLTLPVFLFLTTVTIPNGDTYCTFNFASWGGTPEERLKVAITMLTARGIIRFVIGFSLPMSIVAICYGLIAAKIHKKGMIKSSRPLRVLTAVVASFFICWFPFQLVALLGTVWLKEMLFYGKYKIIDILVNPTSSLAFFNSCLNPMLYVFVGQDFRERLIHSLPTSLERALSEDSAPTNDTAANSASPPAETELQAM
row,SMILES,inhibition
1,CC(C)(C)OC(=O)N1CCN(c2nc(-c3ccccc3)c3cc(Br)ccc3n2)CC1,-2.1% [at 4.7 µM]
2,Fc1ccc(-c2cc(C(F)(F)F)nc(N3CCN(C(c4ccccc4)c4ccccc4)CC3)n2)cc1,-9.4% [at 4.5 µM]
3,COc1ccc(CC(=O)Nc2cc(-c3cn4cccnc4n3)ccc2OC)cc1,64.2% [at 5.7 µM] (active)
4,CCOC(=O)N1CCN(c2nc(-c3ccc(C)cc3)cc(C(F)F)n2)CC1,1% [at 5.9 µM]
5,O=C(c1ccccc1Cl)N1CCN(c2nc(-c3ccccc3)c3cc(Cl)ccc3n2)CC1,4.5% [at 4.8 µM]
6,CCN1CCN(c2nc(-c3cccc(Cl)c3)c3c(n2)-c2ccccc2OC3)CC1,-10.9% [at 5.5 µM]
7,O=C(c1ccccc1)N1CCN(c2nc(-c3ccccc3)c3cc([N+](=O)[O-])ccc3n2)CC1,18.8%
8,COc1ccc(-c2cn3cccnc3n2)cc1NC(=O)C1CC1,71.5% [at 7.2 µM] (active)
9,CCCCN1CCN(c2nc(-c3ccccc3)c3cc(C)ccc3n2)CC1,17.2% [at 5.6 µM]
10,COc1ccc(-c2cn3cccnc3n2)cc1NC(=O)c1ccccc1Cl,19% [at 5.9 µM]
11,Clc1cccc(-c2nc(N3CCN(C4CCCCC4)CC3)nc3c2COc2ccccc2-3)c1,-1.5% [at 4.8 µM]
12,COc1ccc(-c2cc(C(F)(F)F)nc(N3CCN(C(c4ccccc4)c4ccccc4)CC3)n2)cc1OC,25.4% [at 4.2 µM]
13,CCOC(=O)N1CCN(c2nc(-c3ccccc3)c3cc(C)ccc3n2)CC1,3.4% [at 5.9 µM]
14,COc1cccc(C(=O)Nc2cc(-c3cn4cccnc4n3)ccc2OC)c1,12.2% [at 5.9 µM]
15,CCCC(=O)Nc1cc(-c2cn3cccnc3n2)ccc1OC,2.2% [at 7.2 µM]
16,O=C(O)CCCC(=O)N1CCN(c2nc(-c3ccccc3)c3ccccc3n2)CC1,-1.7% [at 5.5 µM]
17,COc1ccc(-c2cn3cccnc3n2)cc1NC(=O)c1ccc(Br)cc1,-12.5% [at 5.3 µM]
18,O=C(N1CCN(c2nc(-c3ccccc3)c3ccccc3n2)CC1)C(F)(F)F,24.8% [at 5.8 µM]
19,COc1ccc(-c2cn3cccnc3n2)cc1NC(=O)C1CCCC1,34.6% [at 6.6 µM] (active)

row,SMILES,inhibition
1,Cc1ccccc1N1CCN(c2nc(-c3ccccc3)c3cc(Br)ccc3n2)CC1,0.2% [at 4.8 µM]
2,COc1ccc(-c2cn3cccnc3n2)cc1NC(=O)c1ccc(Cl)cc1,3% [at 5.9 µM]
3,O=C(O)CCC(=O)N1CCN(c2nc(-c3ccccc3)c3cc(Br)ccc3n2)CC1,-3.9% [at 4.7 µM]
4,COc1ccc(-c2cn3cccnc3n2)cc1NC(=O)c1cccc(Br)c1,0.7% [at 5.3 µM]
5,COc1ccc(-c2cc(C(F)(F)F)nc(N3CCN(C)CC3)n2)cc1,-15.1% [at 6.3 µM]
6,COc1ccc(-c2cn3cccnc3n2)cc1NC(=O)CCc1ccccc1,16% [at 6 µM]
7,COc1ccc(-c2cn3cccnc3n2)cc1NC(=O)c1cc(Br)ccc1Cl,4.3% [at 4.9 µM]
8,Cc1ccc2nc(N3CCN(C(=O)CCCC(=O)O)CC3)nc(-c3ccccc3)c2c1,1.1% [at 5.3 µM]
9,COc1ccccc1N1CCN(c2nc(-c3ccc(F)cc3)cc(C(F)(F)F)n2)CC1,-8.4%
10,COc1ccc(C2CC(=O)c3cnc(N4CCN(Cc5ccc6c(c5)OCO6)CC4)nc3C2)cc1OC (configuration not stated),11.9% [at 4.4 µM]
11,O=C(N1CCN(c2nc(-c3ccccc3)c3cc([N+](=O)[O-])ccc3n2)CC1)C(F)(F)F,-4.2% [at 5.2 µM]
12,CCCC(CCC)C(=O)Nc1cc(-c2cn3cccnc3n2)ccc1OC,19.4% [at 6.1 µM]
13,O=C(O)CCC(=O)N1CCN(c2nc(-c3ccccc3)c3cc([N+](=O)[O-])ccc3n2)CC1,3.6%
14,Cc1ccc(-c2cc(C(F)F)nc(N3CCN(Cc4ccccc4)CC3)n2)cc1,-4.2% [at 5.6 µM]
15,O=C(O)CCC(=O)N1CCN(c2nc(-c3ccccc3Cl)c3cc(Br)ccc3n2)CC1,-2% [at 4.4 µM]
16,CCC(=O)Nc1cc(-c2cn3cccnc3n2)ccc1OC,41.3% [at 7.5 µM] (active)
17,COc1ccc(-c2cn3cccnc3n2)cc1NC(=O)c1c(-c2ccccc2Cl)noc1C,13.3% [at 4.8 µM]
18,COc1ccc(C2CC(=O)c3cnc(N4CCN(Cc5ccc6c(c5)OCO6)CC4)nc3C2)cc1 (configuration not stated),8% [at 4.7 µM]
